Out of some 13,000 compounds screened, about 3,200 (25%) showed an effect of 50% or more. The list shows a part of the results.

The test system of this experiment is P. falciparum stage V gametocytes. Also on record: BacTiter-Glo ATP luminescence viability of purified stage V gametocytes in 384-well plates, per cent inhibition versus DMSO. The conditions noted are these: 48 h, 5 µM; inhibitor.
Broadly, the % Inhibition is the change of the read-out against control, counted positive when it falls. For the compound `c1ncc(CCNc2nc(Nc3ccc4c(c3)OCO4)nc(NC3CCCC3)n2)[nH]1` [TCMDC-139739], the “% Inhibition” value came out at 13.1%. In the case of `CN1CCCN(Cc2cccc(-c3cccc(NC(=O)c4ccc(Cl)cc4)c3)c2)CC1` [TCMDC-132653] it was 14.2%. Take `O=C(Nc1cccc(N2CCC(NCCCn3ccnc3)CC2)c1)c1cccc(C(F)(F)F)c1` [TCMDC-124663]: the “% Inhibition” value was 36.86%. `COc1ccc(NC(=O)/C=C/c2ccc(Cl)c(C(F)(F)F)c2)cc1OCCN(C(C)C)C(C)C` [TCMDC-139646]: the “% Inhibition” value came to -39.1%. On to `NC(=O)c1cccc(CNC(=O)NC[C@H]2CN(Cc3ccc(Cl)c(Cl)c3)CCO2)c1` [TCMDC-138745], for which the “% Inhibition” value is listed as 31.93%.

`Cc1ccc(-n2nc3ccc(NC(=O)c4ccc([N+](=O)[O-])o4)cc3n2)cc1C` [TCMDC-123655]: the “% Inhibition” value was 20.82%.

`N#Cc1ccc2c(c1)CCN(CCC1CCC(NC(=O)c3cc4ccc(Br)cc4[nH]3)CC1)C2` (stereo not drawn) [TCMDC-139195]: the “% Inhibition” value is on record as -25.15%. In the case of `CC1CN(Cc2ccccc2)CCN1c1ccc(NC(=O)c2ccc(F)cc2)cc1` (centres unmarked) [TCMDC-135002] it was -13.42%; in that of `Cc1cc(C)c2nc(N3CCC(C(=O)NCCCN4CCC(N5CCCCC5)CC4)CC3)sc2c1` [TCMDC-124448], 62.4%; in that of `O[C@H](c1cc(C(F)(F)F)nc2c(C(F)(F)F)cccc12)[C@@H]1CCCCN1` [TCMDC-123920], 23.74%.

As to `CC1CCCCN1CCCNc1nc(NCc2ccccc2)c2ccccc2n1` (centres unmarked) [TCMDC-137771], the “% Inhibition” value amounted to 108.4%. Regarding `N=C(N)c1cc(Cl)cc(NC(=O)Nc2cc(Cl)cc(C(=N)N)c2)c1` [TCMDC-124110], the “% Inhibition” value is reported as -2.183%.

For `COc1cccc(-c2ccc(C(=O)NC3CCN(Cc4ccc(N(C)C)cc4)CC3)s2)c1` [TCMDC-134330], the “% Inhibition” value came out at 105%.

For `CN(c1ccc(NC(=O)CCOc2ccccc2)cc1)C1CCN(Cc2cccc(O)c2)CC1` [TCMDC-134988], the “% Inhibition” value is 49.59%. In the case of `CCCCCCN1CCCN(Cc2ccc(C(=O)Nc3cccc(CC)c3)cc2)CC1` [TCMDC-136412] it was -23.63%; in that of `Oc1ccc(CCNc2nc(NCc3ccc4cc(Cl)ccc4c3)nc(N3CCNCC3)n2)cc1` [TCMDC-133782], -8.892%. In the case of `CCCCCN1CCCC(NS(=O)(=O)c2ccc(C(=O)Nc3cccc(C(F)(F)F)c3)cc2)C1` (centres unmarked) [TCMDC-132774] it was -2.262%; in that of `Cc1ccc(C(=O)Nc2ccc(C)c(OC3CCN(Cc4ccco4)C3)c2)cc1` (centres unmarked) [TCMDC-133986], 48.65%; in that of `COc1cc(CNC[C@@H](O)[C@H](Cc2ccccc2)NC(=O)c2cc(C3CCCC3)cc(N3CCCCS3(=O)=O)c2)cc(OC)c1` [TCMDC-134561], 14.07%. Next, `Cc1ccc(NC(=O)NCCCCCN2CCC(c3c[nH]c4ccccc34)CC2)cc1I` [TCMDC-139200]: 66.97%; `CSc1ccc(CN2CCC(NC(=O)c3ccc(-c4cccc(Cl)c4)s3)CC2)cc1` [TCMDC-134341]: 12.93%; `O=C(CCOc1ccccc1)NCC1CCCO1` (centres unmarked) [TCMDC-123513]: 13.36%.

As to `O=S(=O)(c1ccc(OCc2ccc(Cl)cc2)cc1)c1cc2c(cc1O)CCN(C1CCC1)CC2` [TCMDC-135997], the “% Inhibition” value came to 28.22%. In the case of `Cc1ccc(S(C)(=O)=O)cc1/C=C/C(=O)O` [TCMDC-139220] it was 3.947%; in that of `O=C(NCCCN(Cc1ccc(F)cc1)c1ccccn1)C(c1cc2ccccc2o1)N1CCN(C(c2ccccc2)c2ccccc2)CC1` (centres unmarked) [TCMDC-141022], 15.04%. In the case of `COc1cc(C=C(C2=NC(=O)CS2)c2nc3cccnc3n2C)ccc1O` [TCMDC-135917] it was -7.7%. `COc1cc(Cc2cnc(N)nc2N)cc(OCCCC#N)c1OC` [TCMDC-138040]: the “% Inhibition” value was -4.212%.

Take `NC1CCCN(Cc2ccc(-c3cccc(-c4nc5ccccc5[nH]4)c3)cc2)C1` (centres unmarked) [TCMDC-133880]: the “% Inhibition” value turned out to be 58.58%. As for `CN(C)CCCNCCS(=O)(=O)c1cccc(Nc2ccc(-c3cccc(N(C)C)c3)cn2)c1` [TCMDC-134369], the “% Inhibition” value came to 11.18%. Next, `CCOc1ccc2nc(C)cc(NN=Cc3ccccc3)c2c1` [TCMDC-142094]: -27.91%; `O=C(CCCCCNC(=O)c1ccc(O)c(-c2ccc(Cl)c(Cl)c2)c1)NCCc1ccc(Cl)c(Cl)c1` [TCMDC-140870]: 6.745%.

As for `CC(C)(C)NCCN(Cc1ccc(-c2ccc(C(F)(F)F)cc2)cc1)C(=O)Cn1c(CCc2cccc(F)c2F)nc(=O)c2c1CCC2` [TCMDC-140979], the “% Inhibition” value came to 113.3%. In the case of `O=[N+]([O-])c1ccc(Oc2c(Cl)cc(S(=O)(=O)NC3CCC(CN4CCC(c5c[nH]c6ccccc56)CC4)CC3)cc2Cl)c(Cl)c1` (stereo not drawn) [TCMDC-140165] it was 62.46%. In the case of `CC(=O)N(C)/N=C/[C@H](CCc1ccccc1)NC(=O)[C@H](CC(C)C)NC(=O)c1cccc(OCCN2CCOCC2)c1` [TCMDC-135821] it was 14.53%; in that of `CC[C@H]1CN2CC[C@H]1C[C@H]2[C@H](O)c1cc(-c2ccc(OC(F)(F)F)cc2)nc2ccc(OC)cc12` [TCMDC-141214], 67.8%. In the case of `N#Cc1cccc(CN2CCCN(Cc3cccc(C(=O)Nc4ccc(Cl)cc4)c3)CC2)c1` [TCMDC-135962] it was -1.409%; in that of `Cn1c(CN2CCC(N3CCc4cc(NC(=O)c5ccco5)ccc43)C2)cc2ccccc21` (centres unmarked) [TCMDC-135073], 32.96%; in that of `CCOc1ccc(C(=O)Nc2cc3c(c(C(F)(F)F)c2)CCNC3)cc1Cl` [TCMDC-139751], 25.29%.

Turning to `CN(C)CCOc1cc(NC(=O)c2ccc(-c3ccc(Cl)cc3Cl)cc2)ccc1-c1ccccc1` [TCMDC-138835], the “% Inhibition” value is -44.47%. In the case of `CCc1c[nH]c2c(N(c3ccccc3)S(C)(=O)=O)cc(C(=O)N[C@@H](Cc3ccccc3)[C@H](O)CNC(C)(C)CCCC(C)C)cc12` [TCMDC-135319] it was 124.7%.

For the compound `COc1ccc2nccc([C@@H](O)CN3CCC(NCc4ccc(OC)c(NC(C)=O)c4)CC3)c2c1` [TCMDC-141564], the “% Inhibition” value is recorded as -24.43%. Consider `CCCc1cc(Cc2cnc(N)nc2N)cc(CC)c1OC` [TCMDC-137693], for which the “% Inhibition” value is 21.32%. In the case of `OC1(Cc2ccccc2)CCN(Cc2cccc(-c3c[nH]c4nc(NC5CCCC5)ncc34)c2)CC1` [TCMDC-133773], the “% Inhibition” value was -59.82%.

In the case of `COc1ccc(S(=O)(=O)N2CCC3(CC2)OCC(=O)NC3c2ccc(Cl)c(Cl)c2)cc1` (centres unmarked) [TCMDC-133797], the “% Inhibition” value was 8.685%.

For the compound `O=C(/C=C/C=C/c1ccc(Cl)c(Cl)c1)NCCCCCN1CCCC2CCCCC21` (centres unmarked) [TCMDC-139469], the “% Inhibition” value was 92.39%. Next, `CCOc1cc2ncnc(Nc3ccc(OCc4c(F)cccc4F)c(OC)c3)c2cc1OCC` [TCMDC-131911]: 15.37%; `CCc1sc(-c2cc(Cl)ccc2OC)nc1C(=O)NCCN1CCCCC1` [TCMDC-133716]: 70.94%.

The values are drawn from publication PMC4552634, “A New Set of Chemical Starting Points with Plasmodium falciparum Transmission-Blocking Potential for Antimalarial Drug Discovery” (PLoS ONE, 2015).
